Activity calls are given as the source filed them. The calls were made as follows: active = hit-call score of the fitted dose curve at least 0.9, where 1 is the maximum; inactive = score below 0.9.

This passage reports outcome and AC50 results from PubChem BioAssay (EPA / NIEHS).

The nature of the assay: ATG_PPRE_CIS: Attagene CIS-FACTORIAL HepG2 Assay for human Peroxisome Proliferator-activated Response Element (PPRE) (AID 2282958). As to conditions: HepG2 PPRE cis-element reporter, Attagene transcription factor profiling; actives raise or lower the signal. Here is the method: ATG_CIS is a cell-based, multiplexed-readout assay that uses HepG2, a human liver cell line, with measurements taken at 24 hours after chemical dosing in a 24-well plate.ATG_PPRE_CIS is one of 52 assay component(s) measured or calculated from the ATG_CIS assay. It is designed to make measurements of mRNA induction, a form of inducible reporter, as detected with fluorescence intensity signals by Reverse transcription polymerase chain reaction (RT-PCR) and Capillary electrophoresis technology.Data from the assay component ATG_PPRE_CIS was analyzed into 1 assay endpoint. This assay endpoint, ATG_PPRE_CIS, was analyzed with bidirectional fitting relative to DMSO as the negative control and baseline of activity. Using a type of inducible reporter, measures of mRNA for gain or loss-of-signal activity can be used to understand the reporter gene at the transcription factor-level as they relate to the gene PPARA and PPARD and PPARG. Furthermore, this assay endpoint can be referred to as a primary readout, because this assay has produced multiple assay endpoints where this one serves a reporter gene function. To generalize the intended target to other relatable targets, this assay endpoint is annotated to the nuclear receptor intended target family, where the subfamily is non-steroidal.
Human liver HepG2 cells are transiently transfected with multiple reporter transcription units (MRTUs) in 6-well plates using FuGene 6 reagent (Roche; 3 ml FuGene/1 mg DNA). The MRTU constructs are regulated by a cis-regulating element (promoter). […] A major difference between the CIS and TRANS system is that in CIS activities of endogenous TFs are measured, whereas the TRANS assay evaluates changes in activities of exogenous, chimeric NR-Gal4 proteins. […] At the end of 24 hour incubation, total RNA was isolated using TriZol reagent (Invitrogen). The isolated RNA is then reverse-transcribed using oligo(dT) primer and Mo-MLV reverse transcriptase (Invitrogen) with DNAse I (Ambion) treatment for 30 min. The one-tenth of the produced cDNA was amplified by PCR using Taq DNA polymerase (Invitrogen) and two reporter sequence-specific primers. The PCR products were fluorescently labeled by primer extension with 6-arboxyfluorescein (6-FAM) 5'-labeled reporter sequence-specific primer (2 min at 95 C, 20 s at 68 C and 10 min at 72 C) and these products were digested with 5U of HpaI (New England Biolabs) for 2h at 37 C. The fragments were purified using Qiaquick PCR columns (Qiagen), analyzed on an ABI 3130xL genetic analyzer (Applied Biosystems) with peak positions identified by using a set of X-rhodamine (ROX)-labeled MapMarker1000 molecular weight standards (BioVentures). The raw capillary electrophoresis data was processed using Attagraph software (Attagene).
Consider `ClCC(Cl)Cl`, for which the outcome was inactive. Regarding `CCC(=O)c1ccc(Cl)cc1`, the outcome was inactive. On the same count and under the same terms, for `CSc1nc(N=[N+]=[N-])nc(NC(C)C)n1` the value was “inactive”; for `CCOC(=O)N(C)N=O`, “inactive”; for `C=CC(=O)OCC(CC)CCCC` (stereo not given), “inactive”.

Turning to `Cc1ccc(OP(=O)(Oc2ccc(C)cc2)Oc2ccc(C)cc2)cc1` (tested in a mixture with another compound), the compound was called inactive. The same measure, in the same setting: for `CC1OC(C)OC(C)O1` (stereo not given) the value was “inactive”.

Take `CCC(C)c1cc([N+](=O)[O-])cc([N+](=O)[O-])c1OC(=O)C=C(C)C` (stereo not given): the outcome was inactive. `C=CC(=O)OCCCCOC(=O)C=C`: the outcome was inactive. As for `[Cl][Sb]([Cl])[Cl]`, the result was inactive. The same measure, in the same setting: for `Cl/C=C\CCl` the value was “inactive”. As for `O=c1[nH]c(Cl)c(Cl)cc1Cl`, the AC50 (usually the midpoint of the concentration-response curve, whichever way the signal moves) is 15.8 µM (active). For `C[N+](C)(C)CC(=O)[O-]`, the result was inactive. Still for that read-out and setting: for `CC1(C)CC(=O)CC(C)(C)N1[O]` the value was “inactive”.

Regarding `C=CCN(CC=C)C(=O)C(Cl)Cl`, the outcome was inactive. Consider `CC(C)C(=O)Cl`, for which the result was inactive. Still for that read-out and setting: in the case of `O=c1c2ccccc2c(=O)c2c1cc(Cl)c1[nH]c3c([nH]c12)c(Cl)cc1c(=O)c2ccccc2c(=O)c13` it was “inactive”. The same measure, in the same setting: in the case of `CCC(C)(C)O` it was “inactive”; in that of `O=C(CCl)c1ccccc1`, “inactive”. The same measure, in the same setting: for `O=[N+]([O-])c1cc([N+](=O)[O-])c2ccccc2c1` the value was “inactive”. Regarding `CCCCCc1cc(O)cc(O)c1`, the AC50 was 19.8 µM (active). As to `CC(C)C#N`, the compound was called inactive. Consider `C[N+](C)(C)CC(=O)O`, for which the compound was called inactive.

Turning to `CN(C)CCC#N`, the call was inactive. `CC(C)(c1cc(Cl)c(O)c(Cl)c1)c1cc(Cl)c(O)c(Cl)c1`: the call was inactive. On the same count and under the same terms, in the case of `Oc1ccc(C2(c3ccc(O)cc3)c3ccccc3-c3ccccc32)cc1` it was “inactive”; in that of `C=COCCCl`, “inactive”. Same read-out and setting: in the case of `CCCCCCCCCCCCCCCC[N+](C)(C)C` it was “inactive”; in that of `Nc1ccc(-c2ccc(N)c(N)c2)cc1N`, “inactive”.

Turning to `CN(C)N`, the call was inactive.

As for `O=[N+]([O-])c1cc(C(F)(F)F)c(Cl)c([N+](=O)[O-])c1Cl`, the compound was called inactive. Regarding `O=C(O)c1cc[c]([Hg][Cl])cc1`, the compound was called inactive. For the compound `Clc1ccc(-c2ccccc2)cc1`, the call was inactive. Take `C=C(Cl)Cl`: the outcome was inactive. The same measure, in the same setting: in the case of `CCCCOC(=O)CCC(=O)OCCCC` it was “inactive”; in that of `CC(=O)C=Cc1ccccc1`, “inactive”; in that of `CC(C)(C)C(=O)CCl`, “inactive”.

As for `CCC(C)c1cc(C(C)(C)C)cc(-n2nc3ccccc3n2)c1O` (stereo not given), the compound was classed as inactive.

For the compound `O=C(NC(=O)c1c(F)cccc1F)Nc1ccc(Oc2ccc(C(F)(F)F)cc2Cl)cc1F`, the call was inactive. Take `BrCBr`: the call was inactive.
